# The supplement of paper PMC12350171
# Structures can show the parent of a compound that is named as a salt. A number with no mark means an inactive call.
# Tested on: Yersinia pseudotuberculosis
# Experiment: growth AUC normalised to DMSO control (fraction of control); higher = less growth inhibition, active = hit call of the paper
# Details: 20 µM
# How it was run: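 For the AUC endpoint, growth curves were integrated by the trapezoidal rule up to the exponential-to-stationary transition and normalised to DMSO controls on the same plate. The curves came from OD578 readings taken hourly for 24 h, in three biological replicates. Pathogens had been passaged anaerobically twice and inoculated at an OD578 of 0.01 into pre-reduced mGAM plates carrying 20 μM compound and 1% DMSO, sealed with breathable membranes. Medium for Haemophilus parainfluenzae also contained hemin and NAD.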
row,Compound,growth AUC normalised to DMSO control
1,O=C1C(=O)c2ccccc2C(O)=C1C1CCC(c2ccc(Cl)cc2)CC1 (configuration not stated) [Atovaquone],0.993
2,CC(C)OC(=O)C(C)(C)Oc1ccc(C(=O)c2ccc(Cl)cc2)cc1 [Fenofibrate],0.992
3,NNc1nncc2ccccc12 [Hydralazine hydrochloride],1.03
4,O=C(O)c1cc(/N=N/c2ccc(S(=O)(=O)Nc3ccccn3)cc2)ccc1O [Sulfasalazine],0.99
5,COC1=CC(=O)C[C@@H](C)[C@]12Oc1c(Cl)c(OC)cc(OC)c1C2=O [Griseofulvin],1.03
6,Cn1c(=O)c2nc[nH]c2n(C)c1=O [Theophylline monohydrate],1.02
7,N=C(N)c1ccc(OCCCCCOc2ccc(C(=N)N)cc2)cc1 [Pentamidine isethionate],1.02
8,Cc1cn([C@H]2C[C@H](N=[N+]=[N-])[C@@H](CO)O2)c(=O)[nH]c1=O [Zidovudine],0.781 (active)
9,COc1ccc2c(c1)c(CC(=O)O)c(C)n2C(=O)c1ccc(Cl)cc1 [Indomethacin],1
10,O=c1[nH]cnc2c1ncn2[C@H]1CC[C@@H](CO)O1 [Didanosine],0.73 (active)
11,C[C@]12CC[C@@H]3c4ccc(O)cc4CC[C@H]3[C@@H]1C[C@@H](O)[C@@H]2O [Estriol],1.01
12,COc1cc([C@@H]2c3cc4c(cc3[C@@H](O[C@@H]3O[C@@H]5CO[C@@H](C)O[C@H]5[C@H](O)[C@H]3O)[C@H]3COC(=O)[C@H]23)OCO4)cc(OC)c1O [Etoposide],0.99
13,CCN1CCN(C(=O)N[C@@H](C(=O)N[C@@H]2C(=O)N3[C@@H]2SC(C)(C)[C@@H]3C(=O)O)c2ccccc2)C(=O)C1=O [Piperacillin sodium salt],0.291 (active)
14,O=C(C1CCCCC1)N1CC(=O)N2CCc3ccccc3C2C1 (configuration not stated) [Praziquantel],0.996
15,CC(=O)[C@H]1CC[C@H]2[C@@H]3CCC4=CC(=O)CC[C@]4(C)[C@H]3CC[C@]12C [Progesterone],1
16,O=c1[nH]c(=O)n([C@H]2C[C@H](O)[C@@H](CO)O2)cc1C(F)(F)F [Trifluridine],0.997
17,C[C@H]1[C@H](NC(=O)/C(=N\OC(C)(C)C(=O)O)c2csc(N)n2)C(=O)N1S(=O)(=O)O [Aztreonam],0.135 (active)
18,Cc1ncc([N+](=O)[O-])n1CCO [Metronidazole],1
19,CCCC(=O)Nc1ncnc2c1ncn2[C@@H]1O[C@@H]2COP(=O)(O)O[C@H]2[C@H]1OC(=O)CCC [Bucladesine sodium salt],0.998
20,Cc1ncc(C[n+]2csc(CCO)c2C)c(N)n1 [Thiamine hydrochloride],0.999

# Tested on: P. vulgatus RND KO;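 further: active when median AUC fell below 0.1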
# Experiment: growth AUC normalised to DMSO control (median) (fraction of control); higher = less growth inhibition, active = hit call of the paper
# Details: 20 µM
# How it was run: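 Anaerobic growth was tracked hourly at OD578 for 24 h in 96-well plates of mGAM seeded at OD578 0.01 with each approved-drug library compound at 20 μM and 1% DMSO. Strains had first been passaged twice overnight without oxygen. Three biological replicates were run. The reported median is the area under the curve, calculated by the trapezoidal rule on curves truncated at entry into stationary phase and normalised to vehicle wells on the same plate.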
row,Compound,growth AUC normalised to DMSO control
1,Cc1cc(/C=C/c2ccc3cc(N(C)C)ccc3[n+]2C)c(C)n1-c1ccccc1 [Pyrvinium pamoate],1.01
2,CCOc1ccc2nc(S(N)(=O)=O)sc2c1 [Ethoxzolamide],0.965
3,Cc1cc(C#N)cc(C)c1Oc1nc(Nc2ccc(C#N)cc2)nc(N)c1Br [Etravirine],1.03
4,O=C1C(=O)c2ccccc2C(O)=C1C1CCC(c2ccc(Cl)cc2)CC1 (configuration not stated) [Atovaquone],1.02
5,CC(C)OC(=O)C(C)(C)Oc1ccc(C(=O)c2ccc(Cl)cc2)cc1 [Fenofibrate],0.996
6,NNc1nncc2ccccc12 [Hydralazine hydrochloride],1.01
7,CC(C)(CO)[C@@H](O)C(=O)NCCC(=O)NCCSSCCNC(=O)CCNC(=O)[C@H](O)C(C)(C)CO [D-Pantethine],1.01
8,O=C1[C@@H]2[C@H]3CC[C@H](C3)[C@@H]2C(=O)N1CCCCN1CCN(c2ncccn2)CC1 [Tandospirone],1.07
9,C[N+](C)(C)C[C@H](O)CC(=O)[O-] [Levocarnitine],0.998
10,O=C(O)c1cc(/N=N/c2ccc(S(=O)(=O)Nc3ccccn3)cc2)ccc1O [Sulfasalazine],1
11,COC1=CC(=O)C[C@@H](C)[C@]12Oc1c(Cl)c(OC)cc(OC)c1C2=O [Griseofulvin],0.99
12,Cn1c(=O)c2nc[nH]c2n(C)c1=O [Theophylline monohydrate],1.02
13,CC1=C(C)C(=O)C(C(CCCCCC(=O)O)c2ccccc2)=C(C)C1=O (configuration not stated) [Seratrodast],0.944
14,N=C(N)c1ccc(OCCCCCOc2ccc(C(=N)N)cc2)cc1 [Pentamidine isethionate],0.591
15,NS(=O)(=O)c1cc2c(cc1Cl)NC(Cc1ccccc1)NS2(=O)=O (configuration not stated) [Benzylhydrochlorothiazide],1.08
16,CCOC(=O)c1ccc(C#Cc2ccc3c(c2)C(C)(C)CCS3)nc1 [Tazarotene],0.993
17,COc1ccc2c(c1)c(CC(=O)O)c(C)n2C(=O)c1ccc(Cl)cc1 [Indomethacin],0.967
18,C[C@H]1[C@H](OC(=O)CCC(=O)O)O[C@@H]2O[C@@]3(C)CC[C@H]4[C@H](C)CC[C@@H]1[C@@]24OO3 [Artesunate],1.01
19,O=c1[nH]cnc2c1ncn2[C@H]1CC[C@@H](CO)O1 [Didanosine],1

row,Compound,growth AUC normalised to DMSO control
1,C[C@]12CC[C@@H]3c4ccc(O)cc4CC[C@H]3[C@@H]1C[C@@H](O)[C@@H]2O [Estriol],0.979
2,CN(C/C=C/C#CC(C)(C)C)Cc1cccc2ccccc12 [Terbinafine],1.01
3,Nc1c2ccccc2nc2ccccc12 [Aminacrine],1.07
4,CCN1CCN(C(=O)N[C@@H](C(=O)N[C@@H]2C(=O)N3[C@@H]2SC(C)(C)[C@@H]3C(=O)O)c2ccccc2)C(=O)C1=O [Piperacillin sodium salt],0.0135 (active)
5,O=C(C1CCCCC1)N1CC(=O)N2CCc3ccccc3C2C1 (configuration not stated) [Praziquantel],0.997
6,CC(=O)[C@H]1CC[C@H]2[C@@H]3CCC4=CC(=O)CC[C@]4(C)[C@H]3CC[C@]12C [Progesterone],0.0182 (active)
7,CN1CC(O)c2cc(N=NC(N)=O)c(O)cc21 (configuration not stated) [Carbazochrome],0.999
8,O=c1[nH]c(=O)n([C@H]2C[C@H](O)[C@@H](CO)O2)cc1C(F)(F)F [Trifluridine],0.13
9,CC(C(=O)O)c1ccc2c(c1)CC(=O)c1ccccc1S2 (configuration not stated) [Zaltoprofen],1.02
10,C=C(CC)C(=O)c1ccc(OCC(=O)O)c(Cl)c1Cl [Ethacrynic acid],0.994
11,O=c1[nH]c(=O)n([C@H]2C[C@H](O)[C@@H](CO)O2)cc1/C=C/Br [Brivudine],1.02
12,CCCCCCOc1ccccc1C(N)=O [Exalamide],1.01
13,Cc1ncc([N+](=O)[O-])n1CCO [Metronidazole],0.0156 (active)
14,CCCC(=O)Nc1ncnc2c1ncn2[C@@H]1O[C@@H]2COP(=O)(O)O[C@H]2[C@H]1OC(=O)CCC [Bucladesine sodium salt],1.02
15,CC(C)C[C@H](NC(=O)[C@@H](O)[C@H](N)Cc1ccccc1)C(=O)O [Ubenimex],0.448
16,O=C(Oc1ccccc1)c1ccccc1O [Phenyl salicylate],1.03
17,CC(C)(C)NCC(O)CSc1nc(-c2ccc(C(N)=O)s2)cs1 (configuration not stated) [Arotinolol hydrochloride],1.02
18,Cc1ncc(C[n+]2csc(CCO)c2C)c(N)n1 [Thiamine hydrochloride],0.978
